The values that follow come from PubChem BioAssay.

The source made the active and inactive calls. No stated cut-off is given here; in the data, active means inhibition above about 30%; inactive means the rest.

The assay can be described thus: growth suppression of yeast trafficking mutant, preliminary HTS, modulators of trafficking downstream of Golgi apparatus project, 1536-format plate, OD 615 nm (AID 637). The settings on record: yeast transport mutant growth, absorbance 615 nm, 18 h; hits give high values.
With `Cc1sc2ncnc(OCC(=O)N3CCN(S(=O)(=O)c4ccc(Cl)cc4)CC3)c2c1C`, the inhibition was -0.91% (inactive). Next, `CCOC(=O)CNS(=O)(=O)c1c(C)noc1C`: 2.73% (inactive). Under `COC(=O)c1onc(C(=O)c2ccccc2)c1C(=O)OC` stands 3.71% (inactive); under `O=C(O)c1cccc(CN2C(=O)SC(Nc3ccccc3)C2=O)c1` (stereo not given), 2.95% (inactive); under `COC(=O)C1C(=O)c2c([nH]c(C(=O)OCCOC(C)C)c2C)CC1C` (stereo not given), -11.5% (inactive). Under `CCOC(=O)c1c(NC(=O)CSc2nnc(-c3ccc(OC)cc3)o2)sc2c1CCC2` stands -1.77% (inactive).

As to `O=C(c1cccnc1NCc1ccccc1)N1CCOCC1`, the inhibition is 23.2% (inactive). Under `O=C1CC(N2CCN(c3cccc(C(F)(F)F)c3)CC2)C(=O)N1c1ccccc1` (stereo not given) stands -12.7% (inactive); under `Cc1ccc(N=C2NC(=O)CS2)c(C)c1`, 5.57% (inactive); under `O=C(NCc1cccs1)C1CCCN(c2ncccn2)C1` (stereo not given), -1.94% (inactive). Next, `Cc1cc2ncn(N)c2cc1C`: 1.83% (inactive); `COc1ccccc1N1CCN(C(=O)CSc2nc(-c3ccccc3)cc(=O)[nH]2)CC1`: -6.83% (inactive); `Cc1nn(-c2ccccc2)c(Cl)c1C(=O)NCC(=O)O`: 0.17% (inactive). Under `COc1nc(N2CCOCC2)nc(-n2cccc2)n1` stands -5.09% (inactive); under `CCSc1nnc(NC(=O)C(CC)(C(F)(F)F)C(F)(F)F)s1`, 33.3% (active); under `COC(=O)C1CCN(C(=O)NC(C)(C)C)CC1`, 8.73% (inactive). In the case of `Cc1nn(-c2ccc(Cl)cc2)c2sc(C(=O)N3CCN(c4ccccn4)CC3)cc12`, the inhibition was -2.54% (inactive). `COc1ccc(Oc2c(C)oc3cc(OC(=O)N4CCOCC4)ccc3c2=O)cc1`: the inhibition was -5.08% (inactive). Next, `C[C@@H]1C[C@H](O)c2cc(Cl)ccc2N1`: -3.33% (inactive). On to `O=C(NCCCNC1CCCCC1)c1ccc(/C=N/O)nc1`, for which the inhibition is -5.71% (inactive).

Regarding `CC(=O)Nc1ccc(S(=O)(=O)N2CCC(c3nc4ccccc4[nH]3)CC2)cc1`, the inhibition is 0% (inactive). Next, `CCOc1ccc(S(=O)(=O)Nc2ccccc2C(=O)Nc2ccccc2N2CCOCC2)cc1`: 3.06% (inactive); `O=C(c1ccc(COc2c(F)c(F)c(F)c(F)c2F)o1)N1CCOCC1`: 6.98% (inactive); `CC(C)[C@H](NC(=O)NC1CCCC1)C(=O)O`: -9.34% (inactive). Under `CCOC(=O)C(C)(C)Sc1nc2c(cnn2-c2ccc(C)cc2)c(=O)[nH]1` stands -0.79% (inactive); under `COc1ccccc1NC(=O)c1ccc(COc2ccccc2OC)o1`, 0% (inactive); under `O=C(NCc1ccccn1)Nc1ccc2c(c1)OCO2`, -0.95% (inactive). Under `CCSc1nnc(NC(=O)CSc2ncccn2)s1` stands -2.74% (inactive). For `O=C(OCc1nnc(-c2ccc(Cl)cc2)o1)c1ccc(=O)n(Cc2ccccc2)n1`, the inhibition was -9% (inactive). Regarding `COc1ccc(C(=O)NCCn2ccc3ccccc32)c(OC)c1`, the inhibition is 1.11% (inactive).

Consider `O=C(NCc1cccs1)C1CCN(S(=O)(=O)c2cccs2)CC1`, for which the inhibition is -4.29% (inactive).

As for `CCC(C)n1[nH]c(=O)c2c(C)cc(C)nc21` (stereo not given), the inhibition is -1.64% (inactive). Under `CC1(C)OC(=O)C(=CNC(CCC(N)=O)C(=O)O)C(=O)O1` (stereo not given) stands 5.4% (inactive); under `O=c1c(CN2CCN(Cc3ccccc3)CC2)coc2ccc(Cl)cc12`, -6.89% (inactive); under `Cn1c(=O)[nH]c2cc3ccccc3cc21`, -0.73% (inactive). Next, `COc1ccc(-c2[nH]nc3c2C(c2ccccc2OC(=O)N2CCOCC2)C(C#N)=C(N)O3)cc1` (stereo not given): -1.45% (inactive). Under `COC(=O)C1=C(N)Oc2cc(C)[nH]c(=O)c2C1c1ccncc1` (stereo not given) stands 5% (inactive). In the case of `CCn1c2ccccc2c2cc(NC(=O)CSc3nnc(C4CC4)n3Cc3ccco3)ccc21`, the inhibition was -3.17% (inactive). Under `O=C(CSc1nc2ncccc2[nH]1)Nc1ccc2c(c1)OCCO2` stands -0.82% (inactive). Next, `CCSc1nnc(NC(=O)c2nn(C(C)C)c(=O)c3ccccc23)s1`: -2% (inactive).

In general, inhibition refers to the change of the read-out against control, counted positive when it falls.
